Data on 122 compounds can be found in PubChem BioAssay AID493248 (Broad Institute, 2011).

In all, about 2,300 compounds went through this assay and about 1,400 (61%) were called active. Roughly 7% stayed inconclusive and do not appear here. The rule behind the calls is not given here. So high a share suggests a set chosen from earlier hits. These entries were drawn from the full list. Results with a measured potency or affinity are listed apart.

Chain of FAD-linked sulfhydryl oxidase ALR (Homo sapiens) (P55789 whole entry, looked up): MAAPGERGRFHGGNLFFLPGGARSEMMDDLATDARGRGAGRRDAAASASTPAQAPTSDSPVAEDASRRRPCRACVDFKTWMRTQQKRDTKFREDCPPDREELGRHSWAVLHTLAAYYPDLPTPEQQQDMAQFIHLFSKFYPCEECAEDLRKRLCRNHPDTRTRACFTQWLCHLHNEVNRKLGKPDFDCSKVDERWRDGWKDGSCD

This assay has as its target FAD-linked sulfhydryl oxidase ALR (Homo sapiens) (UniProt P55789). Briefly: inhibitors of human ALR sulfhydryl oxidase, dose response, biochemical, H2O2 detection, luminescence, cherry-pick (AID 493248). The settings on record: purified ALR, DTT oxidation, H2O2 HRP-luminol luminescence; at 10 µM (top of the series).
For the compound `Cc1cc(C(=O)Nc2nc3c(C)cccc3s2)c(C)o1`, the activity change, negative = inhibition is -29%.
The same measure for `COc1cccc(CNc2nc3ccccc3n2CCN2CCCCC2)c1`: 73.7%.
Take `Cc1[nH]oc(=O)c1N=Nc1c(Cl)cccc1Cl`: the activity change, negative = inhibition was -48.5%.
With `O=S(=O)(c1cccs1)n1cnc2ccccc21` the figure was -2.54%.
The same measure for `Cc1cc(Cc2ccc(N)c(C)c2)ccc1N`: 12.8%; for `C=CCSc1nnc2c(n1)OC(c1ccco1)Nc1ccccc1-2` (configuration not stated): -91.3%; for `COC(=O)c1ccn(CC(=O)NC2CCCCC2)n1`: -5.32%.
On to `COc1cc(C(=S)NC2CCCCC2)ccc1O`, for which the activity change, negative = inhibition came to 99.8%.
As for `CSc1nnc(-c2ccncc2)n1CCCN1CCCC1=O`, the activity change, negative = inhibition was determined as 69.3%.
Take `Cc1cc(C(=O)CN2C(=O)CCC2=O)c(C)n1Cc1ccccc1`: the activity change, negative = inhibition is -73.3%.
The same measure for `N#CCC(=O)Nc1ccc(C(=O)NCCc2c[nH]c3ccccc23)cc1`: -21.6%.
Regarding `CS(=O)(=O)N(CC(=O)NCc1ccccn1)Cc1ccc(Cl)cc1`, the activity change, negative = inhibition was found to be 128%.
The same measure for `COC(=O)[C@@H](N)Cc1ccc(O)c(O)c1`: -110%.
With `Cc1cccn2cc(CNc3ccccc3)nc12` the figure was -7.4%; with `CC(=O)Nc1cccc(NC(=O)c2cccc(-c3ccc(O)cc3)c2)c1`, 64.6%; with `Cc1cc(C)n2nc(C(=O)N/N=C/c3ccc(O)cc3)nc2n1`, -107%.
As to `COc1cc(/C=N/N2C(=O)C3C4C=CC(CC4)C3C2=O)ccc1O` (configuration not stated), the activity change, negative = inhibition was -104%.
Consider `Nc1nnnn1/N=C/c1ccc(O)cc1`, for which the activity change, negative = inhibition is -84.1%.
As to `S=c1[nH]nc(C2CCCCC2)n1/N=C/c1cccs1`, the activity change, negative = inhibition was -12.9%.
The same measure for `CC(=O)c1cc(CC=C(C)C)c(O)cc1O`: 11.5%; for `O=C(Nc1nnc(-c2ccco2)o1)c1cccc(Cl)c1`: -18.4%.
With `Cc1cccc(C(=O)Nc2onc(C)c2C#N)c1` the figure was -51.1%; with `Cc1[nH]nc(-c2ccc(O)cc2O)c1-c1nc2ccccc2s1`, 368%; with `CC(C)c1ccc(NC2CCCN(C(=O)CCN3CCCC3=O)C2)cc1` (configuration not stated), -61%.
The same measure for `COc1ccc(NC2CCCN(C(=O)Cn3ccc(C)n3)C2)cc1OC` (configuration not stated): 108%; for `O=C(CCc1ccncc1)N1CCCC(Nc2ccc(F)c(F)c2)C1` (configuration not stated): -11.3%.
`CC(C)N1C(=O)C2C(c3ccccc3O)NC(C)(C(=O)O)C2C1=O` (configuration not stated): the activity change, negative = inhibition is 4.76%.
With `CCc1c(C(=O)NCc2cnn(C)c2)csc1C` the figure was -7.16%; with `Cc1cccc(CSc2nn3c(=O)c(C)nnc3s2)c1`, -99.2%.
The same measure for `Cc1ccc(CNC(=O)C(NS(=O)(=O)c2ccc3nc(C)sc3c2)C(C)C)cc1` (configuration not stated): 40.5%; for `Cc1nc2ccc(S(=O)(=O)NC(C(=O)Nc3nccs3)C(C)C)cc2s1` (configuration not stated): -35.5%; for `COc1ccc(NC(=O)CNS(=O)(=O)c2ccc3nc(C)sc3c2)c(OC)c1`: -62.8%.
With `C/C(=N\NS(=O)(=O)c1ccc(Cl)cc1)c1ccc(O)cc1`, the activity change, negative = inhibition was -79.4%.
The same measure for `Cc1cc(NC(=O)Nc2cccc(C)c2C)no1`: -49%.
With `CC(=O)Nc1cccc(N=NN2CCCCC2)c1` the figure was 26.8%; with `O=C(Nc1ccccc1N1CCCC1)c1cccnc1`, -34.6%.
The same measure for `CC(=O)Nc1ccc(S(=O)(=O)NNC(=O)c2cccc(Cl)c2)cc1`: -37.6%; for `Cc1cc(NC(=O)c2ccoc2C)ccc1Br`: -11.3%; for `COc1ccc(S(=O)(=O)Nc2nc3ccccc3nc2Nc2cccc(C(=O)O)c2)cc1`: -80.5%.
On to `CCc1nnc(NS(=O)(=O)c2ccc(NC(=O)OC)cc2)s1`, for which the activity change, negative = inhibition was -99.5%.
The same measure for `Cc1nc2ccc(Br)cn2c1NC(C)(C)C`: 15.9%; for `O=C1CSC(c2ccccc2)N1c1ccc([N+](=O)[O-])cc1` (configuration not stated): -50.9%; for `COc1ccc(C2SCC(=O)N2Cc2ccccc2)cc1` (configuration not stated): -33.1%.
As to `Cc1noc(NS(=O)(=O)c2ccc(NC(=O)CCN3C(=O)c4ccccc4C3=O)cc2)c1C`, the activity change, negative = inhibition was -21.6%.
The same measure for `O=C(O)CCCC(=O)N1CCN(c2nc(-c3ccccc3)c3ccccc3n2)CC1`: -0.988%; for `COc1ccc(N=C2C(=O)Nc3ccccc32)cc1`: -24.8%.
Turning to `Cc1ccc(N(C(=O)c2cccs2)C2C=CS(=O)(=O)C2)cc1` (configuration not stated), the activity change, negative = inhibition is -56.3%.
For the compound `COc1ccc(Nc2nccc(-c3cccc(N)c3)n2)cc1`, the activity change, negative = inhibition was -11.7%.
On to `CC1CCC2(CC1)NC(=S)N(c1ccccc1)N2` (configuration not stated), for which the activity change, negative = inhibition was -28.1%.
With `COC(=O)c1sccc1NC(=O)c1cc(C)on1` the figure was -8.04%; with `Cc1nn(C)c(Nc2ccc(Br)cc2)c1Br`, -46.2%.
The same measure for `Cn1c(CNc2ccc(O)cc2)nc2ccccc21`: -101%; for `COc1ccc(N2CCN(c3ncccn3)CC2)cc1`: -8.28%.
Turning to `Cc1ccccc1NC(=O)CNc1ccccc1N1CCCCC1`, the activity change, negative = inhibition was -89.6%.
With `COC(=O)c1c(NC(=O)CN2CCN(Cc3ccc4c(c3)OCO4)CC2)sc(C)c1C`, the activity change, negative = inhibition was -8.94%.
For the compound `COc1ccc(S(=O)(=O)N2CCC(C(=O)Nc3ccccc3N3CCCC3)CC2)cc1OC`, the activity change, negative = inhibition was -28.9%.
With `O=C(Nc1ccccc1N1CCCC1)c1cccc(F)c1` the figure was -3.33%; with `c1ccc2c(c1)CSc1ccccc1N2`, -6.27%.
The same measure for `CC1CN(C(=O)Nc2ccc3snnc3c2)c2ccccc21` (configuration not stated): -13.6%; for `CCCCCC(=O)N/N=C/c1ccc(N(C)C)cc1`: -20.3%.
The same measure for `O=C(CNC(=O)c1ccccc1Br)N/N=C/c1ccc(O)cc1`: -106%.
Consider `CN(C)c1ccc(C=Nc2cnn(C)c2C(N)=O)cc1`, for which the activity change, negative = inhibition was -35.9%.
With `CN(C)c1ccc(/C=N/NC(=O)c2sccc2-n2cccc2)cc1` the figure was -99%; with `CCn1c(NC(=O)c2ccc(C)cc2)c2ccccc2nc1=O`, -48.8%; with `O=Cc1c(Sc2ccccc2)nc2ccccn2c1=O`, -18.4%.
With `O=C1Oc2ccccc2C(=O)/C1=C\N1CCN(c2ccccc2)CC1`, the activity change, negative = inhibition is -15.7%.
The same measure for `Cc1ccc(S(=O)(=O)Nc2c(O)ccc3ccccc23)cc1`: 13.8%.
For `COc1ccc(OC)c(S(=O)(=O)Nc2cccc3c(O)cccc23)c1`, the activity change, negative = inhibition turned out to be 31.7%.
In the case of `COc1ccc(C=O)cc1CSc1ccccn1`, the activity change, negative = inhibition was -11.6%.
The same measure for `COc1c(OC)c(O)c2c(=O)cc(-c3c(O)cccc3O)oc2c1OC`: 162%.
With `Cc1nc(-c2ccc([N+](=O)[O-])cc2)c(-c2ccccc2)o1` the figure was 29.9%.
For `O=C(CC1C(=O)Nc2ccccc2N1CC(=O)N1CCCC1)Nc1ccc(Br)cc1` (configuration not stated), the activity change, negative = inhibition is -30%.
Take `CCN(CC)c1ccc2oc(=O)c(C)nc2c1`: the activity change, negative = inhibition stood at 88.3%.
As to `O=C(CCNc1cccc(Cl)c1)c1ccco1`, the activity change, negative = inhibition is -4.82%.
For the compound `O=C(c1cc(C(=O)c2ccco2)cc(C(=O)c2ccco2)c1)c1ccco1`, the activity change, negative = inhibition is -7.08%.
The same measure for `COc1cc(NCCC(=O)c2cccs2)c(OC)cc1Cl`: -89.7%; for `NC(=O)NC1CCCc2c1[nH]c1ccc(Cl)cc21` (configuration not stated): -12.4%.
Regarding `c1ccc2c3c([nH]c2c1)-c1[nH]ncc1CC3`, the activity change, negative = inhibition is -82.4%.
With `COc1ccc(-c2csc(NC(=O)[C@H](C)N3C(=O)C4CC=CCC4C3=O)n2)cc1OC` (some centres not stated) the figure was -58.5%.
Regarding `COc1cc(/C=C2\SC(=Nc3ccccc3OC)NC2=O)ccc1O`, the activity change, negative = inhibition was -53.3%.
With `O=C(c1cccc(Cl)c1)C1CCCN(Cc2ccc(N3CCNC3=O)cc2)C1` (configuration not stated), the activity change, negative = inhibition was -1.51%.
With `CCC(=O)N1CCN=C1SCc1cccc(F)c1` the figure was -25.9%; with `O=C(CN1C(=O)CSC1=O)N1CCCC(Nc2ccc(F)cc2)C1` (configuration not stated), -78.4%; with `Cc1nc(N2CCN(C)CC2)c2cc(-c3ccccc3)sc2n1`, -4.2%.
Regarding `COc1cc(C(=O)O)c2c(c1C)OC(=O)c1c(C)cc(O)c(C=O)c1O2`, the activity change, negative = inhibition was -39.1%.
The same measure for `CNC(=O)c1csc(-c2ccc(C)cc2)n1`: 146%; for `Cc1cccc(NCc2ccc(N(C)C)cc2)n1`: -5.45%.
Turning to `CCNc1nc(NCC)nc(N(C)N)n1`, the activity change, negative = inhibition is -22.3%.
With `COc1ccc(O)c(CNc2ccccc2F)c1` the figure was -6.08%.
With `CC(C)n1c(NCc2cccs2)nc2ccccc21` the figure was -4.15%; with `CC(=O)Nc1ccc(-c2csc(NNC(=O)c3ccccc3)n2)cc1`, 7.25%.
The same measure for `CC(=O)Nc1ccc(NCc2ccc(C)s2)cc1`: -11.5%; for `O=C(CN1C(=O)S/C(=C\C=C\c2ccccc2)C1=O)Nc1ccccc1C(=O)O`: -58%.
For `COc1cc(C(=O)N/N=C/c2cccc(Oc3ccccc3)c2)ccc1O`, the activity change, negative = inhibition is -2.05%.
With `CCN(CC)S(=O)(=O)c1ccc(C(=O)Nc2nnc(CSC)o2)cc1` the figure was -25.7%.
Turning to `Cc1[nH]n(C(N)=S)c(=O)c1N=Nc1cccc([N+](=O)[O-])c1C`, the activity change, negative = inhibition was -50.5%.
In the case of `Cc1cc(C(=O)Nc2nc3c(s2)CCCC3)no1`, the activity change, negative = inhibition is -50.2%.
On to `Cc1cc(C(=O)Nc2sc3c(c2C#N)CCCC3)no1`, for which the activity change, negative = inhibition was -53.9%.
Turning to `O=C(NCc1n[nH]c(=S)n1-c1ccc(Cl)c(Cl)c1)c1ccc(S(=O)(=O)N2CCCCC2)cc1`, the activity change, negative = inhibition is 15%.
With `COc1ccc(C(=O)c2ccc(N(C)C)cc2)c(OC)c1` the figure was -4.89%; with `CC(C)C(=O)n1nc(-c2cccnc2)nc1NCc1cccs1`, -25.7%.
The same measure for `C(=C\c1nc2ccccc2[nH]1)/c1ccccc1`: -1.44%; for `O=c1[nH]ccc2c(O)cccc12`: -103%.
Take `Nc1ccc2nc[nH]c2c1`: the activity change, negative = inhibition is -12.8%.
For the compound `CC(C)Cc1nc2ccc(N)cc2[nH]1`, the activity change, negative = inhibition is -1.73%.
The same measure for `Nc1ccc(-c2nc3ccc([N+](=O)[O-])cc3[nH]2)cc1`: 31%.
As for `COc1ccc(N=C2C(=O)N3CCCc4cccc2c43)cc1`, the activity change, negative = inhibition is -15.6%.
The same measure for `O=C(NCc1ccccc1Cl)C1CCCN(S(=O)(=O)c2cnc[nH]2)C1` (configuration not stated): 20%; for `COc1cc(NC(=O)C2CCCN(S(=O)(=O)c3cnc[nH]3)C2)cc(OC)c1` (configuration not stated): -31%.
The same measure for `Cc1ccc(S(=O)(=O)N2CCCC(C(=O)O)C2)s1` (configuration not stated): 5.85%; for `O=C(NCCc1ccccc1)C1CCCN(S(=O)(=O)c2cnc[nH]2)C1` (configuration not stated): 6.71%.
The same measure for `N#Cc1c2n(c3c(=O)n(Cc4ccccc4)cnc13)CCCC2`: 18%; for `N#Cc1c(N)c(C(=O)c2ccccc2)n2c1CCC2`: -45.9%; for `COc1ccc(C(=O)NCCNc2nc3ccc(C)cc3cc2C#N)cc1OC`: 3.56%.
Regarding `O=C(/C(=N/N=C/c1ccc(O)c(O)c1O)c1ccccc1)c1ccccc1`, the activity change, negative = inhibition was -31.1%.
With `CN(C)c1ccc(/C=N/Nc2cccc(C(=O)O)c2)cc1` the figure was -23.9%; with `CC1CCN(CC(=O)N2c3ccccc3CCc3ccccc32)CC1`, 2.93%; with `CCC(C)(C)n1nnnc1CN1CCc2ccccc21`, 23.2%.
In the case of `COc1ccc(NC(=O)CC2Nc3cccc4cccc(c34)NC2=O)cc1` (configuration not stated), the activity change, negative = inhibition was -74.6%.
The same measure for `CN(C)c1ccc(NC(=O)CC2NCCNC2=O)cc1` (configuration not stated): -99.5%; for `CC(C)Cn1c(N)c(C=O)c(=O)n(C)c1=O`: -3.74%.
As for `CN(Cc1ccco1)C(=O)C(Cc1ccccc1)NS(=O)(=O)c1ccc2c(c1)CCC(=O)N2` (configuration not stated), the activity change, negative = inhibition is -12%.
